Results on 9 compounds are retold here after PubChem BioAssay (NCATS).

Inconclusive results are not listed. Calls of active or inactive are those of the source. Calls follow the shape of the dose curve; as a rule, active = well fitted cell-killing curve with a large enough effect; inconclusive = small, poorly fitted or top-dose-only effect, or effect the other way; inactive = no such curve, though single readings can be large or run the other way.

Experiment [1] in a line: Quantitative High-Throughput drug screen in 47 multiple myeloma cell lines against the NCATS MIPE library collection: JJN3_DSMZ cell viability assay (AID 1918966; also: nearly all actives have a fitted effect of over 50% in size). The conditions noted are these: JJN3 myeloma cells viability, CellTiter-Glo ATP, 48 h; series mostly up to 45.8 µM. A digest of the protocol:
(§1)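 We plated 500 myeloma cells per well, pinned in MIPE 4.0 compounds, and incubated for 48 hours at 37C. ATP was then quantified with CellTiter-Glo, with DMSO and media-only wells defining 100% and 0%.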
A general note: In ATP-based viability assays light output follows the ATP content of the culture.

Experiment [2] can be described thus: Quantitative High-Throughput drug screen in 47 multiple myeloma cell lines against the NCATS MIPE library collection: H1112_PLB cell viability assay (AID 1918967; also: nearly all actives have a fitted effect of over 30% in size; also: potency is read from the fitted curve at half-maximal effect). The conditions noted are these: H1112 myeloma cells viability, ATP luminescence, 48 h; series mostly up to 45.8 µM. Put shortly: as §1
Experiment [3] can be described thus: Quantitative High-Throughput drug screen in 47 multiple myeloma cell lines against the NCATS MIPE library collection: KMS12BM_JCRB cell viability assay (AID 1918971). Also: nearly all actives have a fitted effect of over 35% in size. Also: potency is read from the fitted curve at half-maximal effect. The conditions noted are these: KMS12BM myeloma viability, CellTiter-Glo ATP, 48 h; series mostly up to 45.8 µM. Put shortly:
as §1

Experiment [4] can be described thus: Quantitative High-Throughput drug screen in 47 multiple myeloma cell lines against the NCATS MIPE library collection: INA6_PLB cell viability assay (AID 1918965; also: nearly all actives have a fitted effect of over 55% in size; also: potency is read from the fitted curve at half-maximal effect). The conditions noted are these: INA6 myeloma viability, CellTiter-Glo ATP luminescence, 48 h; series mostly up to 45.8 µM. Put shortly: (§2)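 Approved and investigational drugs from MIPE 4.0 were added by pin tool to 500 cells per well. After 48 hours at 37C, ATP-based CellTiter-Glo luminescence indicated remaining viability.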

The nature of experiment [5]: Quantitative High-Throughput drug screen in 47 multiple myeloma cell lines against the NCATS MIPE library collection: KMS12PE_JCRB cell viability assay (AID 1918972). Also: nearly all actives have a fitted effect of over 30% in size. Also: potency is read from the fitted curve at half-maximal effect. The conditions noted are these: KMS12PE myeloma viability, CellTiter-Glo ATP, 48 h; series mostly up to 45.8 µM. Put shortly:
as §2

Experiment [6] is described as follows: Quantitative High-Throughput drug screen in 47 multiple myeloma cell lines against the NCATS MIPE library collection: KMS20_JCRB cell viability assay (AID 1918973). Also: nearly all actives have a fitted effect of over 45% in size. Also: potency is read from the fitted curve at half-maximal effect. The note with it: CellTiter-Glo ATP, 48 h; series mostly up to 45.8 µM. Put shortly: as §1
Experiment [7] is described as follows: Quantitative High-Throughput drug screen in 47 multiple myeloma cell lines against the NCATS MIPE library collection: KMS27_JCRB cell viability assay (AID 1918970). Also: nearly all actives have a fitted effect of over 30% in size. Also: potency is read from the fitted curve at half-maximal effect. The note with it: KMS27 myeloma cells, CellTiter-Glo ATP viability, 48 h; series mostly up to 45.8 µM. A digest of the protocol:
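Luminescent ATP read-out (CellTiter-Glo, 5 min at room temperature) after 48 h compound exposure of 500 KMS27_JCRB cells per well; DMSO wells define full viability and media-only wells zero.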

Experiment [8] in a line: Quantitative High-Throughput drug screen in 47 multiple myeloma cell lines against the NCATS MIPE library collection: Karpas25_ECACC cell viability assay (AID 1918968; also: potency is read from the fitted curve at half-maximal effect; nearly all actives have a fitted effect of over 35% in size). The note with it: Karpas25 myeloma viability, CellTiter-Glo ATP, 48 h; series mostly up to 45.8 µM. Put shortly:
as §1

Experiment [9] can be described thus: Quantitative High-Throughput drug screen in 47 multiple myeloma cell lines against the NCATS MIPE library collection: KMS21BM_JCRB cell viability assay (AID 1918974). The conditions noted are these: ATP luminescence, 48 h; viability: at 45.8 µM (top of the series) unless noted. Put shortly: as §1

On to `Cc1c(C)c2c(c(C)c1O)CCC(C)(COc1ccc(CC3SC(=O)NC3=O)cc1)O2` (stereo not drawn), for which the Potency entry in experiment [1], in experiment [2] and in experiment [3] was “inactive” throughout.
As to `O=C(O)[C@@H](c1ccc(OCc2ccc3ccccc3n2)cc1)C1CCCC1`, the Potency result in experiment [4], in experiment [2], in experiment [3], in experiment [5] and in experiment [6] was “inactive” each time.
As to `Cn1cnc([N+](=O)[O-])c1Sc1ncnc2nc[nH]c12`, the results for the Potency in experiment [4] and in [2] were 5.26 µM (active) and 10.5 µM (active), respectively. The Potency result in [3] was “inactive”.
Consider `CN[C@@H](C)C(=O)N[C@H]1CCCC[C@H]2CC[C@@H](C(=O)N[C@@H](c3ccccc3)c3cn(CCCCc4ccc(CCCCn5cc([C@@H](NC(=O)[C@@H]6CC[C@@H]7CCCC[C@H](NC(=O)[C@H](C)NC)C(=O)N76)c6ccccc6)nn5)cc4)nn3)N2C1=O`, for which the figures for the Potency in experiment [4], in [5] and in [6] were 8.33 µM (active), 4.69 µM (active) and 4.18 µM (active), respectively. In addition, the Potency result in experiment [3] was “inactive”.
Consider `Cc1ccc(N(CC2=NCCN2)c2cccc(O)c2)cc1`, for which the Potency in [4] was 13.2 µM (active); in experiment [2], 26.4 µM (active); in [7], 16.6 µM (active). In addition, the Potency result in [6] is “inactive”.
Take `Cc1cc([C@@H](C)Nc2ccccc2C(=O)O)c2nc(N3CCOCC3)cc(=O)n2c1`: the Potency was 13.6 µM (active) in experiment [4], 3.03 µM (active) in experiment [8] and 10.8 µM (active) in [7]. Further, in experiment [9], the viability was 15.1% [at 92.2 µM] (active).
Regarding `C1COC(NC(C2CC2)C2CC2)=N1`, the Potency in [4] is 9.35 µM (active). Moreover, the Potency result in [2] and in [6] was “inactive” in each case.
`Cc1ccccc1C(C(=O)NC1CCCC1)N(C(=O)Cn1cnc2ccccc21)c1cccc(F)c1` (stereo not drawn): the Potency is 20.9 µM (active) in experiment [4], 20.9 µM (active) in [8] and 14.8 µM (active) in experiment [3]. In addition, the Potency entry in [7] was “inactive”.
For the compound `C#Cc1cccc(Nc2ncnc3cc(OCCOC)c(OCCOC)cc23)c1`, the Potency in [4] was 18.7 µM (active); in [3], 20.9 µM (active); in [5], 2.09 µM (active).

By viability is commonly meant a per cent measure of how many cells are alive, often set against a control.
